# Data reported in PubChem BioAssay AID1159580 (chemical genetic matrix, 2015).
# Hit rate of the full screen: of about 5,500 compounds, about 2,000 (36%) were called active. Another 18% or so got no clear call; they are omitted. The list shows a part of the results. Unmarked numbers belong to inactive results. Cut-off read from the data, not from the text of the source: active = normalized growth mostly below about 0.91 (no sharp cut-off); inconclusive = no clear call, values can overlap the other calls; inactive = mostly above about 0.92.
# Assay: chemical genetic growth profiling, strain panel (AID 1159580);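 note: tested at 20 µM; growth read once vehicle control cultures reached saturation at 30 °C; 1 = growth at the plate median or of vehicle wells; lower values mean less growth of the strain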
# Conditions: growth OD
# [1] = S. cerevisiae deletion strains, locus YAL013W, strain DEP1, stronger effect = lower value
# [2] = S. cerevisiae deletion strains, locus YBR229C, strain ROT2, stronger effect = lower value
# [3] = S. cerevisiae deletion strains, locus YCL061C, strain MRC1, stronger effect = lower value
# [4] = S. cerevisiae deletion strains, locus YDL101C, strain DUN1, stronger effect = lower value
# [5] = S. cerevisiae deletion strains, locus YDL134C, strain PPH21, stronger effect = lower value
# [6] = S. cerevisiae deletion strains, locus YDR150W, strain NUM1, stronger effect = lower value
# [7] = S. cerevisiae deletion strains, locus YEL061C, strain CIN8, stronger effect = lower value
# [8] = S. cerevisiae deletion strains, locus YGR078C, strain PAC10, stronger effect = lower value
# [9] = S. cerevisiae deletion strains, locus YHR030C, strain SLT2, stronger effect = lower value
# [10] = S. cerevisiae deletion strains, locus YHR087W, strain rtc3, stronger effect = lower value
# [11] = S. cerevisiae deletion strains, locus YJL187C, strain SWE1, stronger effect = lower value
# [12] = S. cerevisiae deletion strains, locus YJR043C, strain POL32, stronger effect = lower value
# [13] = S. cerevisiae deletion strains, locus YJR075W, strain HOC1, stronger effect = lower value
# [14] = S. cerevisiae deletion strains, locus YLR039C, strain RIC1, stronger effect = lower value
# [15] = S. cerevisiae deletion strains, locus YLR058C, strain SHM2 (second series), stronger effect = lower value
# [16] = S. cerevisiae deletion strains, locus YLR085C, strain ARP6, stronger effect = lower value
# [17] = S. cerevisiae deletion strains, locus YLR262C, strain YPT6, stronger effect = lower value
# [18] = S. cerevisiae deletion strains, locus YML094W, strain GIM5, stronger effect = lower value
# [19] = S. cerevisiae deletion strains, locus YMR219W, strain ESC1, stronger effect = lower value
# [20] = S. cerevisiae deletion strains, locus YMR263W, strain SAP30, stronger effect = lower value
# [21] = S. cerevisiae deletion strains, locus YMR307W, strain GAS1, stronger effect = lower value
# [22] = S. cerevisiae deletion strains, locus YNL128W, strain TEP1, stronger effect = lower value
# [23] = S. cerevisiae deletion strains, locus YNL153C, strain GIM3, stronger effect = lower value
# [24] = S. cerevisiae deletion strains, locus YNL298W, strain CLA4 (second series), stronger effect = lower value
# [25] = S. cerevisiae deletion strains, locus YNL322C, strain KRE1, stronger effect = lower value
# [26] = S. cerevisiae deletion strains, locus YNR030W, strain Alg12, stronger effect = lower value
# [27] = S. cerevisiae deletion strains, locus YPL055C, strain LGE1, stronger effect = lower value
# [28] = S. cerevisiae deletion strains, locus YPL241C, strain CIN2, stronger effect = lower value
# [29] = S. cerevisiae deletion strains, locus YPR135W, strain CTF4, stronger effect = lower value
# [30] = S. cerevisiae strains, strain wild type, stronger effect = lower value
# [31] = S. cerevisiae deletion strains, locus YKL190W, strain CNB1, stronger effect = lower value
# [32] = S. cerevisiae deletion strains, locus YOL006C, strain TOP1, stronger effect = lower value
# [33] = S. cerevisiae deletion strains, locus YGR229C, strain SMI1, stronger effect = lower value
structure (smiles),measurement,setting,value
CSc1nc2ccc(NC(=O)c3c(-c4ccccc4)noc3C)cc2s1,normalized growth,[1],0.971
same,normalized growth,[2],1.01
same,normalized growth,[3],0.99
same,normalized growth,[4],1.01
same,normalized growth,[5],1
same,normalized growth,[6],0.896
same,normalized growth,[7],1
same,normalized growth,[8],0.984
same,normalized growth,[9],0.897
same,normalized growth,[10],1
same,normalized growth,[11],1
same,normalized growth,[12],0.999
same,normalized growth,[13],1
same,normalized growth,[14],0.888
same,normalized growth,[15],0.996
same,normalized growth,[16],0.85
same,normalized growth,[17],0.787 (active)
same,normalized growth,[18],0.974
same,normalized growth,[19],1
same,normalized growth,[20],0.945
same,normalized growth,[21],0.961
same,normalized growth,[22],1
same,normalized growth,[23],1.01
same,normalized growth,[24],1
same,normalized growth,[25],0.998
same,normalized growth,[26],1
same,normalized growth,[27],0.926
same,normalized growth,[28],1
same,normalized growth,[29],0.921
same,normalized growth,[30],1.01
Cc1onc(-c2ccccc2Cl)c1C(=O)Nc1ccc(S(=O)(=O)Nc2nccs2)cc1,normalized growth,[1],1.01
same,normalized growth,[2],1.01
same,normalized growth,[3],0.985
same,normalized growth,[4],0.977
same,normalized growth,[5],0.976
same,normalized growth,[6],0.972
same,normalized growth,[7],1.01
same,normalized growth,[8],1.01
same,normalized growth,[9],0.982
same,normalized growth,[10],0.968
same,normalized growth,[11],1
same,normalized growth,[12],0.966
same,normalized growth,[13],1
same,normalized growth,[31],0.989
same,normalized growth,[14],0.975
same,normalized growth,[15],0.982
same,normalized growth,[16],1.05
same,normalized growth,[17],0.97
same,normalized growth,[18],1.03
same,normalized growth,[19],0.999
same,normalized growth,[20],1
same,normalized growth,[23],0.98
same,normalized growth,[24],0.949
same,normalized growth,[25],0.995
same,normalized growth,[26],0.996
same,normalized growth,[32],0.926
same,normalized growth,[27],1.05
same,normalized growth,[28],1.01
same,normalized growth,[29],0.932
same,normalized growth,[30],0.968
Cc1onc(-c2ccccc2Cl)c1C(=O)Nc1ccc2c(c1)OCO2,normalized growth,[1],0.993
same,normalized growth,[2],1.02
same,normalized growth,[4],1
same,normalized growth,[5],0.985
same,normalized growth,[6],0.935
same,normalized growth,[7],1.01
same,normalized growth,[8],1
same,normalized growth,[33],0.997
same,normalized growth,[9],1.08
same,normalized growth,[10],1.01
same,normalized growth,[11],1.01
same,normalized growth,[12],1.03
same,normalized growth,[13],1.01
same,normalized growth,[14],0.971
same,normalized growth,[15],1.02
same,normalized growth,[16],0.997
same,normalized growth,[17],0.99
same,normalized growth,[18],1.02
same,normalized growth,[19],1
same,normalized growth,[20],0.919
same,normalized growth,[21],1.01
same,normalized growth,[23],1
same,normalized growth,[24],1.04
same,normalized growth,[25],0.995
same,normalized growth,[26],1.03
same,normalized growth,[27],0.888
same,normalized growth,[28],1.01
same,normalized growth,[29],1.14
CCOP(=S)(OCC)SCSP(=S)(OCC)OCC,normalized growth,[1],0.993
same,normalized growth,"S. cerevisiae deletion strains, locus YBR021W, strain FUR4, stronger effect = lower value",1
same,normalized growth,[2],0.961
same,normalized growth,"S. cerevisiae deletion strains, locus YCL029C, strain bik1, stronger effect = lower value",0.978
same,normalized growth,"S. cerevisiae deletion strains, locus YDL035C, strain GPR1, stronger effect = lower value",0.956
same,normalized growth,"S. cerevisiae deletion strains, locus YDL074C, strain BRE1, stronger effect = lower value",0.89
same,normalized growth,[4],0.97
same,normalized growth,[5],0.986
same,normalized growth,"S. cerevisiae deletion strains, locus YDL185W, strain tfp1, stronger effect = lower value",0.957
same,normalized growth,"S. cerevisiae deletion strains, locus YDL192W, strain arf1, stronger effect = lower value",0.979
same,normalized growth,"S. cerevisiae deletion strains, locus YDR101C, strain arx1, stronger effect = lower value",0.989
same,normalized growth,[6],0.984
same,normalized growth,"S. cerevisiae deletion strains, locus YDR162C, strain NBP2, stronger effect = lower value",0.806 (active)
same,normalized growth,"S. cerevisiae deletion strains, locus YDR318W, strain mcm21, stronger effect = lower value",0.981
same,normalized growth,"S. cerevisiae deletion strains, locus YDR388W, stronger effect = lower value",0.994
same,normalized growth,"S. cerevisiae deletion strains, locus YDR502C, strain sam2, stronger effect = lower value",0.99
same,normalized growth,[7],0.995
same,normalized growth,"S. cerevisiae deletion strains, locus YER110C, stronger effect = lower value",0.987
same,normalized growth,"S. cerevisiae deletion strains, locus YER155C, strain BEM2, stronger effect = lower value",1.01
same,normalized growth,"S. cerevisiae deletion strains, locus YER167W, strain BCK2, stronger effect = lower value",0.972
same,normalized growth,"S. cerevisiae deletion strains, locus YGL078C, strain dbp3, stronger effect = lower value",0.984
same,normalized growth,"S. cerevisiae deletion strains, locus YGL086W, strain mad1, stronger effect = lower value",1
same,normalized growth,"S. cerevisiae deletion strains, locus YGL248W, strain PDE1, stronger effect = lower value",0.946
same,normalized growth,[8],0.969
same,normalized growth,"S. cerevisiae deletion strains, locus YGR135W, strain pre9, stronger effect = lower value",0.981
same,normalized growth,[33],0.908
same,normalized growth,"S. cerevisiae deletion strains, locus YGR252W, strain gcn5, stronger effect = lower value",0.954
same,normalized growth,[9],1.01
same,normalized growth,"S. cerevisiae deletion strains, locus YHR079C, strain IRE1 (second series), stronger effect = lower value",0.989
same,normalized growth,"S. cerevisiae deletion strains, locus YHR094C, strain hxt1, stronger effect = lower value",0.999
same,normalized growth,"S. cerevisiae deletion strains, locus YHR129C, strain ARP1, stronger effect = lower value",0.969
same,normalized growth,"S. cerevisiae deletion strains, locus YHR200W, strain rpn10, stronger effect = lower value",0.995
same,normalized growth,"S. cerevisiae deletion strains, locus YIL066C, strain RNR3, stronger effect = lower value",0.94
same,normalized growth,"S. cerevisiae deletion strains, locus YIL073C, strain SPO22, stronger effect = lower value",0.907
same,normalized growth,"S. cerevisiae deletion strains, locus YIL125W, strain kgd1, stronger effect = lower value",0.981
same,normalized growth,"S. cerevisiae deletion strains, locus YIR030C, strain dcg1, stronger effect = lower value",0.984
same,normalized growth,"S. cerevisiae deletion strains, locus YJL095W, strain BCK1, stronger effect = lower value",0.964
same,normalized growth,"S. cerevisiae deletion strains, locus YJL134W, strain LCB3, stronger effect = lower value",0.988
same,normalized growth,"S. cerevisiae deletion strains, locus YJL168C, strain set2, stronger effect = lower value",0.984
same,normalized growth,"S. cerevisiae deletion strains, locus YJL187C, strain SWE1 (second series), stronger effect = lower value",0.984
same,normalized growth,[12],0.984
same,normalized growth,[13],0.928
same,normalized growth,"S. cerevisiae deletion strains, locus YKL009W, strain mrt4, stronger effect = lower value",0.946
same,normalized growth,"S. cerevisiae deletion strains, locus YKL068W, stronger effect = lower value",0.993
same,normalized growth,"S. cerevisiae deletion strains, locus YKL085W, strain MDH1 (second series), stronger effect = lower value",0.984
same,normalized growth,"S. cerevisiae deletion strains, locus YKL085W, strain MDH1, stronger effect = lower value",0.984
same,normalized growth,[31],1
same,normalized growth,"S. cerevisiae deletion strains, locus YKR001C, strain vps1, stronger effect = lower value",0.978
same,normalized growth,[14],0.868
same,normalized growth,"S. cerevisiae deletion strains, locus YLR058C, strain SHM2, stronger effect = lower value",0.982
same,normalized growth,"S. cerevisiae deletion strains, locus YLR102C, strain apc9, stronger effect = lower value",0.983
same,normalized growth,[17],0.829
same,normalized growth,"S. cerevisiae deletion strains, locus YLR268W, strain sec22, stronger effect = lower value",0.981
same,normalized growth,"S. cerevisiae deletion strains, locus YLR330W, strain CHS5, stronger effect = lower value",0.992
same,normalized growth,"S. cerevisiae deletion strains, locus YLR342W, strain FKS1 (second series), stronger effect = lower value",0.996
same,normalized growth,"S. cerevisiae deletion strains, locus YLR371W, strain rom2, stronger effect = lower value",0.985
same,normalized growth,"S. cerevisiae deletion strains, locus YLR418C, strain cdc73, stronger effect = lower value",0.932
same,normalized growth,"S. cerevisiae deletion strains, locus YML016C, strain PPZ1, stronger effect = lower value",0.988
same,normalized growth,"S. cerevisiae deletion strains, locus YML032C, strain rad52, stronger effect = lower value",0.989
same,normalized growth,"S. cerevisiae deletion strains, locus YML124C, strain tub3, stronger effect = lower value",0.996
same,normalized growth,"S. cerevisiae deletion strains, locus YMR078C, strain ctf18, stronger effect = lower value",0.997
same,normalized growth,"S. cerevisiae deletion strains, locus YMR223W, strain ubp8, stronger effect = lower value",0.98
same,normalized growth,[20],0.981
same,normalized growth,[21],0.954
same,normalized growth,"S. cerevisiae deletion strains, locus YNL067W, strain RPL9B, stronger effect = lower value",0.971
same,normalized growth,[22],0.918
same,normalized growth,[23],0.987
same,normalized growth,"S. cerevisiae deletion strains, locus YNL233W, strain BNI4, stronger effect = lower value",0.982
same,normalized growth,"S. cerevisiae deletion strains, locus YNL250W, strain rad50, stronger effect = lower value",0.982
same,normalized growth,"S. cerevisiae deletion strains, locus YNL271C, strain bni1, stronger effect = lower value",0.991
same,normalized growth,"S. cerevisiae deletion strains, locus YNL298W, strain CLA4, stronger effect = lower value",0.979
same,normalized growth,"S. cerevisiae deletion strains, locus YNL307C, strain MCK1, stronger effect = lower value",0.987
same,normalized growth,[25],0.981
same,normalized growth,"S. cerevisiae deletion strains, locus YNR052C, strain pop2, stronger effect = lower value",0.986
same,normalized growth,[32],0.788
same,normalized growth,"S. cerevisiae deletion strains, locus YOL012C, strain htz1",1.08
same,normalized growth,"S. cerevisiae deletion strains, locus YOL147C, strain pex11, stronger effect = lower value",1.01
same,normalized growth,"S. cerevisiae deletion strains, locus YOR061W, strain CKA2, stronger effect = lower value",0.964
same,normalized growth,"S. cerevisiae deletion strains, locus YOR069W, strain VPS5, stronger effect = lower value",0.995
same,normalized growth,"S. cerevisiae deletion strains, locus YOR136W, strain idh2, stronger effect = lower value",0.988
same,normalized growth,"S. cerevisiae deletion strains, locus YOR144C, strain elg1, stronger effect = lower value",0.989
same,normalized growth,"S. cerevisiae deletion strains, locus YOR184W, strain ser1, stronger effect = lower value",0.968
same,normalized growth,"S. cerevisiae deletion strains, locus YOR316C, strain cot1, stronger effect = lower value",0.969
same,normalized growth,[27],0.914
same,normalized growth,[28],0.989
same,normalized growth,"S. cerevisiae deletion strains, locus YPR119W, strain clb2, stronger effect = lower value",0.993
same,normalized growth,"S. cerevisiae deletion strains, locus YPR141C, strain kar3, stronger effect = lower value",0.949
same,normalized growth,"S. cerevisiae deletion strains, locus YPR163C, strain tif3, stronger effect = lower value",0.994
same,normalized growth,"S. cerevisiae deletion strains, locus YPR167C, strain met16, stronger effect = lower value",0.979
same,normalized growth,"S. cerevisiae deletion strains, strain wtn01, stronger effect = lower value",0.981
same,normalized growth,[30],0.982
